# Measured values reported in PubChem BioAssay.
# Activity calls are given as the source filed them.
# What was measured:
# [1] = compounds binding Alexa647 anti-His antibody – biochemical, small-molecule microarray, 635 nm fluorescence, artefact control for SMM control protein annotation, primary screen (AID 1128); details: higher = more signal;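 further: score merges feature fluorescence with signal-to-noise for each printed compound spot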
# [2] = test system: Human papillomavirus type 1a E7 protein (residues 1-88); experiment: HPV1a E7 small-molecule binders, primary screen, biochemical, small-molecule microarray, residues 1-88, 635 nm (AID 1129); details: small-molecule microarray binding, fluorescence 635 nm; higher = more signal
# [3] = molecular target: Focal adhesion kinase 1 (Homo sapiens) (UniProt Q05397); experiment: PTK2 protein binding on printed compound slides – biochemical, small-molecule microarray, 635/667 nm fluorescence, BSA, DTT, primary screen (AID 1130); details: 635 nm fluorescence, higher = more signal;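 further: composite of spot emission at 667 nm and signal to noise over triplicate slides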
# [4] = test system: Fibrinogen (Alexa647-labelled); experiment: Alexa647-fibrinogen binding to printed small molecules – biochemical, small-molecule microarray, 635/667 nm fluorescence, artefact control for SMM control-protein annotation, profiling panel (AID 1131); details: fibrinogen-A647 binding fluorescence, higher = more signal;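 further: z-score merges 667 nm fluorescence with per-spot signal-to-noise over triplicate slides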
# [5] = molecular target: Follistatin (Homo sapiens) (UniProt P19883); experiment: FST protein binding to printed compounds – biochemical, small-molecule microarray, 635/667 nm fluorescence, primary screen (AID 1132); details: 635 nm fluorescence, higher = more signal
# [6] = molecular target: Fibroblast growth factor 2 (Homo sapiens) (UniProt P09038); experiment: basic fibroblast growth factor binding to printed compounds – biochemical, small-molecule microarray, 635/667 nm fluorescence, primary screen (AID 1133); details: FGF2, fluorescence 635/667, higher = more signal
# [7] = JC-1 mitochondrial potential readout, lung cancer cells – cell-based, A549, JC-1 fluorescence, basal, 24 h, 100 nL, profiling panel (AID 1138); details: higher = more signal;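 further: A549 lung adenocarcinoma cells under basal conditions with no added stimulus; test concentration not given here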
# [8] = test system: Lefty1; experiment: Lefty1 protein binding to printed compounds – biochemical, small-molecule microarray, 635/667 nm fluorescence, primary screen (AID 1139); details: fluorescence 635/667, higher = more signal
# [9] = test system: wheat germ agglutinin (Triticum aestivum), Alexa647-labelled; experiment: Alexa647-WGA lectin binding to printed small molecules – biochemical, small-molecule microarray, 635/667 nm fluorescence, artefact control for SMM control-protein annotation, profiling panel (AID 1140); details: WGA-A647 binding, 635 nm fluorescence, higher = more signal;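 further: score merges 667 nm feature emission with signal to noise over triplicate slides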
# [10] = molecular target: Luciferin 4-monooxygenase (Photinus pyralis) (UniProt P08659); experiment: inhibition of purified Photinus pyralis luciferase – biochemical, luminescence, purified enzyme, 2006 set, primary screen (AID 1141); details: purified firefly luciferase, SteadyGlo luminescence, 30 min; higher = more signal, called active from +8 up or from −8 down;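 further: cell-free assay with purified firefly luciferase at 100 ng per well in PBS; test concentration not given here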
# Luciferin 4-monooxygenase (Photinus pyralis), sequence (P08659 whole entry, looked up): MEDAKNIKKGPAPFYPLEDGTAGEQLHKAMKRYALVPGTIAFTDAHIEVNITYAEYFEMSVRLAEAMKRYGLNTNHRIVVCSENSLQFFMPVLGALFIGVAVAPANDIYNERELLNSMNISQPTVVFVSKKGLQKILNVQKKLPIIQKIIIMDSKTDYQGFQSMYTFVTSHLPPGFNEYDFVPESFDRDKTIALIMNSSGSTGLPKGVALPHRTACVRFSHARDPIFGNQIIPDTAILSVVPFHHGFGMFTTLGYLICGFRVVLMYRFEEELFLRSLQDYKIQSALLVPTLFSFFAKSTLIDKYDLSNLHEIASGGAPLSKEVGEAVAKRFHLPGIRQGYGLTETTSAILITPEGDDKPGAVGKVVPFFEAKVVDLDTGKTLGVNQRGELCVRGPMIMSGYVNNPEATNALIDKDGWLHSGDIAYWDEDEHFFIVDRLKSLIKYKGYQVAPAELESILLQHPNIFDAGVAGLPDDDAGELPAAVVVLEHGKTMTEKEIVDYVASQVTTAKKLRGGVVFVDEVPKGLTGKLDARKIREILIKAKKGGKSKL
# Fibroblast growth factor 2 (Homo sapiens), sequence (P09038 whole entry, looked up): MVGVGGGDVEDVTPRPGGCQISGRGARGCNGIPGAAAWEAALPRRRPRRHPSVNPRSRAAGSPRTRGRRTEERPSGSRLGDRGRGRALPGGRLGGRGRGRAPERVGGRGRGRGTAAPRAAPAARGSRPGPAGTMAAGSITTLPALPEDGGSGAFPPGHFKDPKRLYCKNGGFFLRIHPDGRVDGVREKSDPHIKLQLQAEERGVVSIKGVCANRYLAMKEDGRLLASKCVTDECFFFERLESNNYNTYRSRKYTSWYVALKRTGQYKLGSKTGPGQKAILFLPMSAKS
# Follistatin (Homo sapiens), sequence (P19883 whole entry, looked up): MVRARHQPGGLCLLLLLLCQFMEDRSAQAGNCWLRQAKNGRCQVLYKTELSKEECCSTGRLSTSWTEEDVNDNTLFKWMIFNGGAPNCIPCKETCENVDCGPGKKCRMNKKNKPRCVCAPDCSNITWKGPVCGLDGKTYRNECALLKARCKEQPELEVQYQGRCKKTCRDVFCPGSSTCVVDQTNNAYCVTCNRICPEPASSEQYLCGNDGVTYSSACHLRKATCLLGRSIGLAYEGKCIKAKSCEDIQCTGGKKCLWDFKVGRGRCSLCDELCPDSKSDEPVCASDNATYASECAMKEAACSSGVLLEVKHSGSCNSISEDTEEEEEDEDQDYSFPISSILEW
# Focal adhesion kinase 1 (Homo sapiens), sequence (Q05397 whole entry, looked up): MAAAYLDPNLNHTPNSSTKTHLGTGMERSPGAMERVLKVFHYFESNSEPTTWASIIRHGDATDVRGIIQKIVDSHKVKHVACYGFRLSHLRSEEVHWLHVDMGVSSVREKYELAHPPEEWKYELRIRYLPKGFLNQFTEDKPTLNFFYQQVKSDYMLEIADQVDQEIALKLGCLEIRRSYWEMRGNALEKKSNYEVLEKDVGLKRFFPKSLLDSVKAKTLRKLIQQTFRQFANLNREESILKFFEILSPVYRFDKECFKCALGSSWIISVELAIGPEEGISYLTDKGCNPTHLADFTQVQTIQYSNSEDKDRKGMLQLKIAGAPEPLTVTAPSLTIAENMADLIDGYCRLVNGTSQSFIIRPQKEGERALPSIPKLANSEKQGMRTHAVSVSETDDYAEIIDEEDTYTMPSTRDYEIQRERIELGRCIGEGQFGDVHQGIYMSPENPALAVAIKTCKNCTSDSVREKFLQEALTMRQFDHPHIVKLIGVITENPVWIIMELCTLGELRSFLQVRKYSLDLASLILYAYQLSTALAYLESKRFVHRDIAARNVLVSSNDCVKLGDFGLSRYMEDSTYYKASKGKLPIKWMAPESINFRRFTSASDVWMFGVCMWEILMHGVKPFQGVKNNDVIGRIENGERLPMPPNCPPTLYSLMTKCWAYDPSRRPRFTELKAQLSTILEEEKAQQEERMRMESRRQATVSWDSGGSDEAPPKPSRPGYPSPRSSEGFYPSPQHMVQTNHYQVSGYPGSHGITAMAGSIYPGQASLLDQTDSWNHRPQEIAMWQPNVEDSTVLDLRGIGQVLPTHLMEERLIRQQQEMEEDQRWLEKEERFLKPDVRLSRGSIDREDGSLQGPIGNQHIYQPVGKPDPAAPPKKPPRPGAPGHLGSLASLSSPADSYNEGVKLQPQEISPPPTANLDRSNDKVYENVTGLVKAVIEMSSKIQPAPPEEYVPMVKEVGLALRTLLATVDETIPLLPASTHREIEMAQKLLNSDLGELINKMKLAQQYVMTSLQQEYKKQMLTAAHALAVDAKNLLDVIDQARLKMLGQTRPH
SMILES,composite z-score [1],composite z-score [2],composite z-score [3],composite z-score [4],composite z-score [5],composite z-score [6],z-score [7],composite z-score [8],composite z-score [9],z-score [10]
CCOC(=O)C[C@H]1[C@H](OC(=O)c2ccccc2-c2ccccc2)[C@@H](NC(=O)Cc2ccc(OC)cc2)c2cc(OCCCO)ccc2N1C(=O)c1ccccc1,-0.269,-0.371,0.145,-0.449,0.23,-0.443,0.362,0.189,-0.0397,0.474 (inactive)
O=C1OCCC=C[C@H]2OC34C=CCN(Cc5ccccc5)C(=O)[C@H]3N(CCCCCCO)C(=O)[C@@H]4C12 (stereo not given in full),0.0899,-0.374,-0.574,-0.873,-0.0109,-1.02,0.544,0.798,-0.828,0.467 (inactive)
C=CCN1C(=O)[C@]2(O[C@H](CCO)[C@@H]([Si](C)(C)c3ccc(OC)cc3)[C@@H]2C)c2cc(NC(=O)[C@H](C)O)ccc21,1.58,1.22,0.937,0.762,0.222,0.313,0.388,0.673,0.394,-0.181 (inactive)
CCCC[C@@H]1C[C@H]1[C@@H](NC(=O)c1ccc(-c2ccccc2)cc1)c1ccc(-c2ccccc2)cc1,0.0916,0.481,0.504,0.348,1.37,0.271,0.738,0.971,0.249,0.779 (inactive)
CCCCC(CC)C(O)C1C=CC2C(=O)N(c3ccccc3)C(=O)C2N1Nc1ccccc1 (stereo not given),0.804,1.19,0.462,0.881,0.858,-0.411,-0.99,-0.249,1.15,-0.15 (inactive)
Cc1ccc(S[C@]2(C(=O)NCC(C)C)CC(=O)N(Cc3ccccc3Cl)[C@@H]2c2ccc(CO)cc2)cc1,1.8,-1.41,-1.09,-0.804,-1.5,-1.21,1.37,-2.17,0.208,-0.79 (inactive)
COc1ccc(C(=O)Nc2cccc(CN3C(=O)[C@@]4(O[C@@H](CCn5cc(CCO)nn5)[C@H]([Si](C)(C)c5ccc(OC)cc5)[C@H]4C)c4ccccc43)c2)cc1,1.38,1.16,0.582,0.701,1.35,1.51,-0.0548,1.29,0.701,-0.775 (inactive)
COCCOC(=O)N1C(=O)[C@@]2(c3cc(C#CCNC(N)=O)ccc31)[C@H](C(=O)N1CCN(c3ncccn3)CC1)[C@H]1C(=O)O[C@H](c3ccccc3)[C@H](c3ccccc3)N1[C@@H]2c1ccccc1OCCO,1.24,1.07,0.261,0.797,1.37,0.406,-1.55,0.889,0.749,1.05 (inactive)
Cc1ccc(S[C@]2(C(=O)O)CC(=O)N(C3Cc4ccccc4C3)[C@@H]2c2ccc(CO)cc2I)cc1,0.198,0.27,0.148,0.439,1.09,-0.499,0.478,-0.936,0.513,0.285 (inactive)
COC(=O)C(CC#Cc1ccc2c(c1)[C@]1(C(=O)N2)[C@H](C(=O)NC[C@H](O)c2ccccc2)[C@H]2C(=O)O[C@H](c3ccccc3)[C@H](c3ccccc3)N2[C@@H]1c1ccc(OCCO)cc1)C(=O)OC,1.5,1.21,0.538,0.957,1.25,0.937,-1.32,1.69,1.21,-1.83 (inactive)
COCCOC(=O)N1C(=O)[C@@]2(c3cc(C#CCC(C(=O)OC)C(=O)OC)ccc31)[C@H](C(=O)N1CCN(c3ncccn3)CC1)[C@H]1C(=O)O[C@H](c3ccccc3)[C@H](c3ccccc3)N1[C@@H]2c1ccc(OCCO)cc1,1.61,1.19,0.21,0.993,1.24,1.2,-1.31,0.733,0.945,-0.59 (inactive)
Cc1c(NC(=O)CC#N)c(=O)n(-c2ccccc2)n1C,0.514,0.469,0.616,0.134,0.116,0.291,0.385,0.645,0.114,0.551 (inactive)
O=c1oc(-c2ccccc2)nc2cc(Br)ccc12,0.118,0.71,0.704,0.481,0.405,0.671,0.112,0.585,0.466,-9.5 (active)
COCCOC(=O)N1C(=O)[C@@]2(c3cc(C#CC4(O)CCCCCC4)ccc31)[C@H](C(=O)N1CCCCCCC1)[C@H]1C(=O)O[C@H](c3ccccc3)[C@H](c3ccccc3)N1[C@@H]2c1ccccc1OCCO,1.24,1.22,0.808,0.832,1.42,1.11,-1.04,0.955,1.39,-0.969 (inactive)
CC(C)C(=C=CC[C@@H](O)c1ccccc1OCCO)C[C@@H](O)c1ccccn1,-0.131,0.647,1.02,0.694,0.6,0.566,1.43,0.811,0.21,-0.623 (inactive)
COCCOC(=O)N1C(=O)[C@@]2(c3ccccc31)[C@H](c1ccc(O)cc1)N1[C@H](c3ccccc3)[C@H](c3ccccc3)OC(=O)[C@H]1[C@@H]2C(=O)N1CCc2cc(OC)c(OC)cc2C1,1.7,0.848,0.341,0.107,1.35,1.85,0.355,1.14,0.216,-0.704 (inactive)

SMILES,composite z-score [1],composite z-score [2],composite z-score [3],composite z-score [4],composite z-score [5],composite z-score [6],z-score [7],composite z-score [8],composite z-score [9],z-score [10]
COc1ccccc1CN1C(=O)c2ccccc2[C@@H](C(=O)NCCN2CCOCC2)[C@@H]1c1ccc(CO)cc1,-0.355,0.789,-0.444,0.234,0.912,1.26,0.708,-0.0327,0.285,0.706 (inactive)
C=CC[C@]1(C(=O)N2CCOCC2)N=C(c2ccc(OCCCO)cc2)O[C@H]1c1ccccc1,1.69,1.22,0.602,0.866,0.401,0.12,0.409,-0.781,1.28,1.25 (inactive)
C=CCOC(=O)[C@@H]1[C@H]2C(=O)O[C@H](c3ccccc3)[C@H](c3ccccc3)N2[C@H](c2ccc(OCCOC(=O)[C@@H]3C[C@@H]4C(=O)N[C@@H](Cc5ccccc5)C(=O)N4[C@@H]3c3cccc(OCCO)c3)cc2)[C@@]12C(=O)Nc1ccc(I)cc12,0.351,0.675,0.184,0.199,1.33,1.55,-0.917,0.951,0.181,0.152 (inactive)
CCN(CC)c1ccc(N2CC=CC34O[C@@H]5C=CCCOC(=O)C5[C@H]3C(=O)N(CCCCCO)[C@@H]4C2=O)cc1 (stereo not given in full),0.0436,-0.513,-0.172,-0.471,-0.0495,-0.304,2.56,-0.0412,0.169,-1.29 (inactive)
COC(=O)[C@@]1(Cc2ccccc2)[C@H]2c3cc(C(=O)N4CCCC4)n(C)c3C[C@H]2CN1C(=O)c1ccccc1,1.95,0.762,1.73,1.03,0.725,-0.915,0.244,-0.0781,1.06,0.271 (inactive)
[N-]=[N+]=Nc1ccccc1[C@@H]1OC(c2ccc(OCCCO)cc2)=N[C@]1(CCS(=O)(=O)c1ccccc1)C(=O)N1CCOCC1,1.48,1.26,0.488,1.02,1.33,0.544,1.13,0.541,1.3,-12.9 (active)
COC(=O)[C@@]1(Cc2ccccc2)[C@H]2c3cc(C(=O)N(C)C)n(Cc4cc(C)n(C)n4)c3C[C@H]2CN1C(=O)c1ccccc1,1.95,1.13,0.57,-0.103,0.229,-0.768,-0.127,-0.169,0.889,0.887 (inactive)
CC(C)c1ccc(NN2C(C(O)c3c(F)cccc3Cl)C=CC3C(=O)N(c4ccccc4)C(=O)C32)cc1 (stereo not given),0.825,1.13,0.823,0.935,1.02,-0.0904,-1.27,-0.0553,0.959,-1.12 (inactive)
CC(C)Cc1ccc(CN2CC[C@@H](NS(=O)(=O)c3ccccc3)C2)cc1,0.441,-0.593,-0.0553,-1.02,0.797,-0.0321,-0.641,0.477,-0.654,0.826 (inactive)
N#Cc1ccc(NN2C(C(O)C3CCCCC3)C=CC3C(=O)N(c4ccccc4)C(=O)C32)cc1 (stereo not given),0.422,1.27,0.533,1.03,1.27,-0.252,-0.309,0.058,0.847,-0.394 (inactive)
C=CCNC(=O)[C@@H]1[C@H]2C(=O)O[C@H](c3ccccc3)[C@H](c3ccccc3)N2[C@H](c2ccccc2OCCO)[C@@]12C(=O)Nc1ccc(C#CC3=CCCCC3)cc12,1.57,1.22,0.683,0.9,1.21,1.02,-1.55,1.12,0.971,-1.48 (inactive)
C=CCOC(=O)[C@H]1[C@@H]2C(=O)O[C@@H](c3ccccc3)[C@@H](c3ccccc3)N2[C@@H](c2ccc(OCCOC(=O)[C@@H]3C[C@@H]4C(=O)N5CCC[C@H]5C(=O)N4[C@@H]3c3ccc(O)cc3)cc2)[C@]12C(=O)Nc1ccccc12,1.16,1.18,0.109,0.655,1.39,1.35,-1.19,1.04,0.77,-0.354 (inactive)
Cc1cc(C)cc(N2C(=O)CS(=O)(=O)C2c2cccc([N+](=O)[O-])c2)c1 (stereo not given),1.11,0.632,0.894,0.829,0.508,0.126,0.382,0.874,0.841,-0.273 (inactive)
C=CCC(OC(C)=O)[C@@H]1[C@@H](N(Cc2cccc3ccccc23)C(=O)c2cccc3ccccc23)c2cc(OCCCO)ccc2N1C(=O)c1ccc2ccccc2n1 (stereo not given in full),0.833,-0.0829,0.791,0.868,1.05,0.494,-0.449,0.457,-0.243,1.01 (inactive)
O=C1O[C@@H](c2ccccc2)[C@@H](c2ccccc2)N2[C@@H](c3ccc(O)cc3)[C@]3(C(=O)Nc4ccc(C#CC5=CCCCC5)cc43)[C@@H](C(=O)O)[C@H]12,3.13,1.11,0.676,0.734,0.473,0.146,-0.29,0.195,1.35,-3.5 (inactive)
Cc1ccc(F)cc1S(=O)(=O)N[C@@H]1CCN(Cc2ccc(-c3ccccc3)cc2)C1,-0.0798,0.517,0.377,-0.0516,0.646,0.424,0.225,0.292,-0.108,0.715 (inactive)
